± gives the standard deviation of the averaged measurements.
How the values were obtained:
[1] = tested on: DLD1; test: cell viability (CellTiter-Glo) relative to plate median (fraction of plate median); higher = more viable cells; conditions: 5 µM; treatment time 24 h; reporter: 7TFP
In short: (§1)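 Colorectal cancer cell lines stably transduced with lentiviral TCF/Wnt firefly luciferase reporters (7TFP or TCF4/Wnt) were seeded in 384-well plates. 24 h later they received library compounds at a final 5 µM for 24 h. Parallel plates were read for firefly luciferase or CellTiterGlo luminescence on a Tecan F500 reader. Each well's signal was normalised to the plate median (webcellHTS2, additive, no log transformation), and the mean of two independent replicates is reported.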

[2] = tested on: HCT116; test: as above; conditions: 5 µM; treatment time 24 h; reporter: TCF4/Wnt
In short: as §1

[3] = tested on: SW480; test: as above; conditions: 5 µM; treatment time 24 h; reporter: 7TFP
In short: as §1

[4] = tested on: DLD1; test: TCF/Wnt firefly luciferase reporter signal relative to plate median (fraction of plate median); higher = higher Wnt reporter signal; conditions: 5 µM; treatment time 24 h; reporter: 7TFP
In short: as §1

[5] = tested on: SW480; test: as above; conditions: 5 µM; treatment time 24 h; reporter: 7TFP
In short: as §1

## c1ccc2c(c1)CCCC2C1=NCCN1 (stereo not given)
[1]
  cell viability: 1.02 ± 0.014
[2]
  cell viability: 1.125 ± 0.0071
[3]
  cell viability: 1.07 ± 0.05
[4]
  TCF/Wnt firefly luciferase reporter signal: 1.08 ± 0.19
[5]
  TCF/Wnt firefly luciferase reporter signal: 0.985 ± 0.0014

## CC1(C)C[C@@H]2/C(CO)=C\C=C/[C@@](C)(O)CC[C@]21O
[1]
  cell viability: 1.08 ± 0.2
[2]
  cell viability: 0.946 ± 0.063
[3]
  cell viability: 1 ± 0.022
[4]
  TCF/Wnt firefly luciferase reporter signal: 1.11 ± 0.24
[5]
  TCF/Wnt firefly luciferase reporter signal: 0.818 ± 0.093

## CC(C)(Sc1cc(C(C)(C)C)c(O)c(C(C)(C)C)c1)Sc1cc(C(C)(C)C)c(O)c(C(C)(C)C)c1
[1]
  cell viability: 0.947 ± 0.034
[2]
  cell viability: 0.987 ± 0.061
[3]
  cell viability: 0.955 ± 0.028
[4]
  TCF/Wnt firefly luciferase reporter signal: 1.01 ± 0.035
[5]
  TCF/Wnt firefly luciferase reporter signal: 1.035 ± 0.0071

## O=c1cc(-c2ccc(O)cc2)oc2cc(O)cc(O)c12
[1]
  cell viability: 0.982 ± 0.026
[2]
  cell viability: 1.07 ± 0.028
[3]
  cell viability: 1.02 ± 0.014
[4]
  TCF/Wnt firefly luciferase reporter signal: 1.105 ± 0.0071
[5]
  TCF/Wnt firefly luciferase reporter signal: 1.03 ± 0.05

## CC(=O)OCC(=O)[C@@]12OC(C)(C)O[C@@H]1C[C@H]1[C@@H]3C[C@H](F)C4=CC(=O)C=C[C@]4(C)[C@@]3(F)[C@@H](O)C[C@@]12C
[1]
  cell viability: 1.01 ± 0.023
[2]
  cell viability: 1 ± 0.05
[3]
  cell viability: 0.969 ± 0.044
[4]
  TCF/Wnt firefly luciferase reporter signal: 1.03 ± 0.072
[5]
  TCF/Wnt firefly luciferase reporter signal: 1.06 ± 0.093

## CC(=O)OCC(=O)[C@@]1(O)[C@@H](C)C[C@H]2[C@@H]3CCC4=CC(=O)C=C[C@]4(C)[C@@]3(F)[C@@H](O)C[C@@]21C
[1]
  cell viability: 1.04 ± 0.014
[2]
  cell viability: 1.17 ± 0.11
[3]
  cell viability: 1 ± 0.026
[4]
  TCF/Wnt firefly luciferase reporter signal: 0.989 ± 0.011
[5]
  TCF/Wnt firefly luciferase reporter signal: 0.876 ± 0.14

## CC(C)c1c(O)c(-c2cc3c(c(C(C)C)c2O)CCC2C(C)(C)CCC[C@]32C)cc2c1CCC1C(C)(C)CCC[C@]21C (stereo not given in full)
[1]
  cell viability: 1.02 ± 0.083
[2]
  cell viability: 1.07 ± 0.1
[3]
  cell viability: 1.02 ± 0.035
[4]
  TCF/Wnt firefly luciferase reporter signal: 1.26 ± 0.26
[5]
  TCF/Wnt firefly luciferase reporter signal: 1.09 ± 0.014

## C=C[C@@]1(C)CC(=O)[C@]2(O)[C@@]3(C)[C@@H](O)CCC(C)(C)[C@@H]3[C@H](O)[C@H](OC(C)=O)[C@@]2(C)O1
[1]
  cell viability: 1.09 ± 0.099
[2]
  cell viability: 0.942 ± 0.069
[3]
  cell viability: 1.12 ± 0.021
[4]
  TCF/Wnt firefly luciferase reporter signal: 1.23 ± 0.05
[5]
  TCF/Wnt firefly luciferase reporter signal: 1.14 ± 0.099

## COc1ccc(-c2cc(=O)c3c(O)c(OC)c(OC)c(OC)c3o2)cc1OC
[1]
  cell viability: 1.07 ± 0.085
[2]
  cell viability: 1.19 ± 0.11
[3]
  cell viability: 1.15 ± 0.18
[4]
  TCF/Wnt firefly luciferase reporter signal: 0.964 ± 0.065
[5]
  TCF/Wnt firefly luciferase reporter signal: 0.967 ± 0.2

## CCn1nc(C(=O)O)c(=O)c2cc3c(cc21)OCO3
[1]
  cell viability: 1.01 ± 0.035
[2]
  cell viability: 0.972 ± 0.015
[3]
  cell viability: 0.988 ± 0.088
[4]
  TCF/Wnt firefly luciferase reporter signal: 1 ± 0.11
[5]
  TCF/Wnt firefly luciferase reporter signal: 0.875 ± 0.14

## CCCCOC(=O)c1ccc(N)cc1
[1]
  cell viability: 1.02 ± 0.054
[2]
  cell viability: 0.942 ± 0.023
[3]
  cell viability: 0.961 ± 0.021
[4]
  TCF/Wnt firefly luciferase reporter signal: 0.936 ± 0.027
[5]
  TCF/Wnt firefly luciferase reporter signal: 1.03 ± 0.083

## O=c1c(-c2ccc(O)cc2)coc2cc(O)ccc12 [Daidzein (Biofocus)]
[1]
  cell viability: 1.02 ± 0.03
[2]
  cell viability: 1.16 ± 0.11
[3]
  cell viability: 1.05 ± 0.057
[4]
  TCF/Wnt firefly luciferase reporter signal: 1.11 ± 0.11
[5]
  TCF/Wnt firefly luciferase reporter signal: 0.976 ± 0.091

## CCOC(=O)c1ccc(N)cc1
[1]
  cell viability: 1 ± 0.05
[2]
  cell viability: 0.903 ± 0.076
[3]
  cell viability: 1.005 ± 0.0071
[4]
  TCF/Wnt firefly luciferase reporter signal: 0.9395 ± 0.0092
[5]
  TCF/Wnt firefly luciferase reporter signal: 0.897 ± 0.09

## CC[C@H](/C=C/[C@@H](C)[C@H]1CC[C@H]2[C@@H]3CC=C4C[C@@H](O)CC[C@]4(C)[C@H]3CC[C@]12C)C(C)C
[1]
  cell viability: 1.04 ± 0.096
[2]
  cell viability: 1.14 ± 0.14
[3]
  cell viability: 1.03
[4]
  TCF/Wnt firefly luciferase reporter signal: 1.05 ± 0.014
[5]
  TCF/Wnt firefly luciferase reporter signal: 1 ± 0.066

## CO[C@H]1C[C@H](O[C@@H]2/C(C)=C/C[C@@H]3C[C@@H](C[C@]4(CC[C@H](C)[C@@H](C5CCCCC5)O4)O3)OC(=O)[C@@H]3C=C(C)/C(=N/O)[C@H]4OC/C(=C\C=C\[C@@H]2C)[C@]43O)O[C@@H](C)[C@@H]1O
[1]
  cell viability: 0.919 ± 0.021
[2]
  cell viability: 0.962 ± 0.038
[3]
  cell viability: 0.962 ± 0.037
[4]
  TCF/Wnt firefly luciferase reporter signal: 1.05 ± 0.021
[5]
  TCF/Wnt firefly luciferase reporter signal: 1.08 ± 0.035

## CC(=O)/N=c1/sc(S(N)(=O)=O)nn1C
[1]
  cell viability: 0.987 ± 0.047
[2]
  cell viability: 0.909 ± 0.13
[3]
  cell viability: 1.01 ± 0.053
[4]
  TCF/Wnt firefly luciferase reporter signal: 0.865 ± 0.1
[5]
  TCF/Wnt firefly luciferase reporter signal: 1.08 ± 0.099

## C[C@@H]1CC(=O)c2c(ccc3c2C(=O)c2cccc(O)c2C3=O)C1 [Ochromycinone (Isoform B, compound ID 7489)]
[1]
  cell viability: 1.1 ± 0.035
[2]
  cell viability: 1
[3]
  cell viability: 0.991 ± 0.028
[4]
  TCF/Wnt firefly luciferase reporter signal: 0.781 ± 0.1
[5]
  TCF/Wnt firefly luciferase reporter signal: 0.867 ± 0.047

## O=C(O)c1cc(=O)c2cccc(O)c2[nH]1
[1]
  cell viability: 0.932 ± 0.077
[2]
  cell viability: 1.07 ± 0.1
[3]
  cell viability: 0.946 ± 0.016
[4]
  TCF/Wnt firefly luciferase reporter signal: 1.19 ± 0.014
[5]
  TCF/Wnt firefly luciferase reporter signal: 1.15 ± 0.021

## O=C(O)c1cc2cc(F)ccc2[nH]1
[1]
  cell viability: 1.02 ± 0.053
[2]
  cell viability: 1.115 ± 0.0071
[3]
  cell viability: 1.07 ± 0.085
[4]
  TCF/Wnt firefly luciferase reporter signal: 0.963 ± 0.0057
[5]
  TCF/Wnt firefly luciferase reporter signal: 1.08 ± 0.085

## C[C@]12CC[C@@H]3c4ccc(O)cc4CC[C@H]3[C@@H]1CC[C@@H]2O
[1]
  cell viability: 0.914 ± 0.11
[2]
  cell viability: 1.01 ± 0.098
[3]
  cell viability: 0.949 ± 0.024
[4]
  TCF/Wnt firefly luciferase reporter signal: 1.07 ± 0.092
[5]
  TCF/Wnt firefly luciferase reporter signal: 1.02 ± 0.021

## C1N2CN3CN1CN(C2)C3
[1]
  cell viability: 1.04 ± 0.085
[2]
  cell viability: 1.08 ± 0.12
[3]
  cell viability: 0.978 ± 0.028
[4]
  TCF/Wnt firefly luciferase reporter signal: 0.985 ± 0.05
[5]
  TCF/Wnt firefly luciferase reporter signal: 1.02 ± 0.028

## COc1c(-c2coc3cc4c(cc3c2=O)CC(OC(C)=O)C(C)(C)O4)ccc2c1C=CC(C)(C)O2 (stereo not given)
[1]
  cell viability: 0.961 ± 0.0085
[2]
  cell viability: 0.887 ± 0.077
[3]
  cell viability: 1.01 ± 0.045
[4]
  TCF/Wnt firefly luciferase reporter signal: 1.01 ± 0.32
[5]
  TCF/Wnt firefly luciferase reporter signal: 1.1 ± 0.16

## O=C1c2ccc(O)c(O)c2C(=O)c2c(O)ccc(O)c21
[1]
  cell viability: 0.966 ± 0.048
[2]
  cell viability: 0.877 ± 0.023
[3]
  cell viability: 0.964 ± 0.03
[4]
  TCF/Wnt firefly luciferase reporter signal: 1.09 ± 0.092
[5]
  TCF/Wnt firefly luciferase reporter signal: 1.1 ± 0.085

## COc1ccc2c(c1)[C@@]1(C)CC[C@@H](O)C[C@@H]1CC2 [12-METHOXY-4,4-BISNOR-5alpha-8,11,13-PODOCARPATRIEN-3-OL]
[1]
  cell viability: 1.02 ± 0.014
[2]
  cell viability: 1.1 ± 0.13
[3]
  cell viability: 0.984 ± 0.037
[4]
  TCF/Wnt firefly luciferase reporter signal: 1.03 ± 0.11
[5]
  TCF/Wnt firefly luciferase reporter signal: 0.937 ± 0.021

## COc1cc(C)c(C(=O)Oc2cc(C)c(C(=O)O)c(O)c2C)c(OC)c1C
[1]
  cell viability: 0.961 ± 0.033
[2]
  cell viability: 1.025 ± 0.0071
[3]
  cell viability: 0.987 ± 0.047
[4]
  TCF/Wnt firefly luciferase reporter signal: 0.953 ± 0.034
[5]
  TCF/Wnt firefly luciferase reporter signal: 1 ± 0.099

## CC(=O)[C@H]1CC[C@H]2[C@@H]3CC=C4C[C@@H](O)CC[C@]4(C)[C@H]3CC[C@]12C
[1]
  cell viability: 1.07 ± 0.028
[2]
  cell viability: 0.941 ± 0.023
[3]
  cell viability: 0.956 ± 0.028
[4]
  TCF/Wnt firefly luciferase reporter signal: 1.1 ± 0.05
[5]
  TCF/Wnt firefly luciferase reporter signal: 1.19 ± 0.014

## NC(=O)c1ncn([C@@H]2O[C@H](CO)[C@@H](O)[C@H]2O)c1N
[1]
  cell viability: 0.989 ± 0.03
[2]
  cell viability: 0.947 ± 0.055
[3]
  cell viability: 0.949 ± 0.04
[4]
  TCF/Wnt firefly luciferase reporter signal: 1 ± 0.012
[5]
  TCF/Wnt firefly luciferase reporter signal: 0.927 ± 0.044
